The list is not random: actives were taken first. Their share in the collection is about 5%.
PREPL inhibitor: human PREPL enzyme inhibition; Q4J6C6; recombinant PREPL, fluorescence polarization activity-based probe; inhibition, % at 5.96 µM; hit rate 0.68% among 320,000; AID 2751; in the data active = inhibition above about 43%;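 note: 0% = enzyme with DMSO and 100% = wells lacking enzyme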
Target sequence (Q4J6C6 whole entry, looked up): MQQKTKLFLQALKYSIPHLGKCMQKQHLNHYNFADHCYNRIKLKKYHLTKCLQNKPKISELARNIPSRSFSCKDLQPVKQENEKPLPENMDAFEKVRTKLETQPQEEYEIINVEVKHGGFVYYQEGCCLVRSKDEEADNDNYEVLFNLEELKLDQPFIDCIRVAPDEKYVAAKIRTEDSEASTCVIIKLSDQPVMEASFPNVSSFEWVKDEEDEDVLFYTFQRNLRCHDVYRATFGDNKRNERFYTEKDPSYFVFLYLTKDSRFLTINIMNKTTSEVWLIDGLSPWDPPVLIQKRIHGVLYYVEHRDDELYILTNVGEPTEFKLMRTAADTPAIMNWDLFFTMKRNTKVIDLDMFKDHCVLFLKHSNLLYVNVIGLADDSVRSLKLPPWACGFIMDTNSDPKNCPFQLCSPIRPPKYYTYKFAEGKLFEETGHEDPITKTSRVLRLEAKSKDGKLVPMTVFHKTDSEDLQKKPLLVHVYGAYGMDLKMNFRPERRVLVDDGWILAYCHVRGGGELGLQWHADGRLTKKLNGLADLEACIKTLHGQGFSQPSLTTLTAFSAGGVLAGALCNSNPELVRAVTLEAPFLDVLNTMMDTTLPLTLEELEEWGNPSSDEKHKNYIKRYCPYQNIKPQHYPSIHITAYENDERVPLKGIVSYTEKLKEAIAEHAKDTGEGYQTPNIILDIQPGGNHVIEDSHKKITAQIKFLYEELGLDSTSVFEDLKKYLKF
AI-2 QS mod: modulates the Vibrio harveyi AI-2 quorum sensing system; hit rate 0.4% among 300,000; AID 2094; activity change, % at 7.5 µM; Vibrio harveyi JMH597 AI-2 luminescence/OD600 ratio, 9 h; active compounds read low; strain lacks LuxN and CqsS sensors; 0 = neutral-control median; in the data active = activity change below about -75%, passing the limit was not always enough; inconclusive = no clear call, values can overlap the other calls;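 note: luminescence divided by OD600 gain over 9 h not by final OD600 alone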
ALR inh: human ALR oxidase inhibition via reduced H2O2; AID 485317; hit rate 3.8% among 290,000; purified ALR, DTT oxidation, H2O2 HRP-luminol luminescence; inhibition, % (no concentration beside the values);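 active = mean replicate inhibition above about 79%, with every replicate also reaching it, limit read from the data; inconclusive = only one of the two criteria met; inactive = mean below limit and not every replicate reaching it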
CHT block: inhibitors of human choline transporter CHT | CHT-expressing cells, membrane potential dye, choline response; active compounds read low | B-score at 10 µM | hit rate 0.86% among 310,000;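 active = B-score over 3 SD under the library average, and starting fluorescence ratio not unusually high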;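 note: choline stimulus applied at its EC90 after an EC20 pre-addition; B-score computed on integrated fluorescence ratio after choline addition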
CHT allo act: human CHT allosteric activation; Q9GZV3; CHT-expressing cells, membrane potential dye, choline EC20; active compounds read high; LV-AA mutant CHT in HEK293 cells; B-score at 10 µM; hit rate 0.49% among 310,000;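 active = initial fluorescence not abnormally high and integrated response B-score, plate-corrected, over 3 SD above library mean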
An asterisk follows results filed as active.

Screening Nc1ccc(Nc2ccccc2)c(S(=O)(=O)O)c1 returned PREPL inhibitor 14, AI-2 QS mod 22, CHT block inactive and CHT allo act inactive.
For O=C(CN1C(=O)NC2(CCCC2)C1=O)Nc1ccccc1N1CCCC1 the results were PREPL inhibitor 1, AI-2 QS mod 3, ALR inh 99*, CHT block inactive and CHT allo act inactive.
Screening COc1cccc(C2=CC(c3ccc(N(C)C)cc3)n3ncnc3N2)c1 (centres undefined) returned PREPL inhibitor 63*, AI-2 QS mod 35, ALR inh 36, CHT block -9.3* and CHT allo act inactive.
For O=C(NC1CCN(C(=O)N2c3ccccc3Sc3ccccc32)CC1)c1ccccc1Cl the results were PREPL inhibitor 4, AI-2 QS mod 19, ALR inh 2, CHT block inactive and CHT allo act inactive.
`O=[N+]([O-])c1ccc(Nc2ccc(N3CCOCC3)cc2)c([N+](=O)[O-])c1` gave PREPL inhibitor 9, AI-2 QS mod 17, ALR inh 99*, CHT block inactive and CHT allo act inactive.
CC(C)N(Cc1ccccc1)C(=O)CN1C(=O)NC2(CCOc3ccccc32)C1=O (centres undefined) was read as PREPL inhibitor 6 and ALR inh -7.
For Cc1ccc(NC(=S)NCCCN2CCOCC2)cc1C the results were PREPL inhibitor 11, AI-2 QS mod -1, ALR inh 98*, CHT block inactive and CHT allo act inactive.
For CCN(CC)c1ccc(NC(=O)CN2CCN(CC(=O)Nc3ccc(F)cc3)CC2)cc1 the results were PREPL inhibitor 15, ALR inh 98*, CHT block inactive and CHT allo act inactive.
O=c1cc(-c2c(F)c(F)c(F)c(F)c2F)oc2ccccc12 was read as PREPL inhibitor -47, AI-2 QS mod 43, ALR inh -23, CHT block inactive and CHT allo act inactive.
Screening COCCCNC(=O)/C(C#N)=C/c1c(N2CCN(c3ccccc3)CC2)nc2ccccn2c1=O returned PREPL inhibitor 17, AI-2 QS mod 3, ALR inh 7, CHT block inactive and CHT allo act inactive.
For Cc1sc2nc(CSCC(=O)NC(C)(C)C)[nH]c(=O)c2c1C the results were PREPL inhibitor -8, AI-2 QS mod 12, ALR inh 99*, CHT block inactive and CHT allo act inactive.
CCOC(=O)c1nnn(-c2nn3nnnc3c3ccccc23)c1C was read as PREPL inhibitor -3, AI-2 QS mod 19, ALR inh 98*, CHT block inactive and CHT allo act inactive.
For COc1cccc(C(=O)O/N=C(\N)Cc2ccc(Cl)cc2)c1 the results were PREPL inhibitor 10, AI-2 QS mod -92*, ALR inh -18, CHT block inactive and CHT allo act inactive.
`COc1cccc(N2C(=O)CC(N3CCc4ccccc43)C2=O)c1` (centres undefined) gave PREPL inhibitor -10, AI-2 QS mod -5, ALR inh 90*, CHT block inactive and CHT allo act inactive.
For COc1cc(CN2CC(=O)N(c3ccc(C)c(Cl)c3)C2=S)cc(OC)c1OC the results were PREPL inhibitor -9, AI-2 QS mod 29, ALR inh 9, CHT block inactive and CHT allo act inactive.
`Cc1cc(C)nc(NCC(O)COc2ccccc2C)n1` (centres undefined) gave PREPL inhibitor 3, AI-2 QS mod 10, ALR inh 0, CHT block inactive and CHT allo act inactive.
Screening CC(C)c1ccc(S(=O)(=O)N2CCN(CC(=O)c3ccc(O)c(O)c3)CC2)cc1 returned PREPL inhibitor 18, AI-2 QS mod 7, ALR inh 99*, CHT block inactive and CHT allo act inactive.
For CCOc1ccccc1OCCC(=O)Nc1ccc(F)c(Cl)c1 the results were PREPL inhibitor -1, AI-2 QS mod 23, CHT block inactive and CHT allo act inactive.
COC(=O)NNC(=O)c1ccc(C)c(Br)c1 was read as PREPL inhibitor 2, AI-2 QS mod -2, ALR inh 6, CHT block inactive and CHT allo act inactive.
For O=C(NNc1nc2ccccc2nc1C(F)(F)F)c1ccccc1 the results were PREPL inhibitor 9, AI-2 QS mod 9, ALR inh 98*, CHT block inactive and CHT allo act inactive.
O=C(CSc1nnc(-c2ccncc2)n1Cc1ccco1)Nc1nccs1 was read as PREPL inhibitor 4, AI-2 QS mod 16, ALR inh -11, CHT block inactive and CHT allo act inactive.
`CC(C)N1CCN(C(=O)C2CCC(=O)N(CCc3cccc(F)c3)C2)CC1` (centres undefined) gave AI-2 QS mod 13.
Screening Cc1cc(SCc2ccc(Cl)cc2Cl)nc(=O)[nH]1 returned PREPL inhibitor -4, AI-2 QS mod 21, ALR inh 98*, CHT block inactive and CHT allo act inactive.
For N=C1S/C(=C\c2ccc(-c3ccccc3C(=O)O)o2)C(=O)N1c1ccc2c(c1)OCO2 the results were AI-2 QS mod 42.
`Cc1ccc(O)c(NC(=O)C2CCCCC2)c1` gave PREPL inhibitor -3, AI-2 QS mod 14, ALR inh 73, CHT block inactive and CHT allo act inactive.
For O=C(COC(=O)CNC(=O)c1ccc(Cl)c([N+](=O)[O-])c1)NNC(=O)c1ccccc1F the results were PREPL inhibitor 5 and ALR inh -1.
Screening O=C(Nc1ccccc1O)c1cccc(S(=O)(=O)Nc2ccccc2O)c1 returned PREPL inhibitor 12, AI-2 QS mod 18, ALR inh 99*, CHT block inactive and CHT allo act inactive.
Screening Cc1ccc(NC(=O)Cc2nc(-c3c[nH]c(C(=O)N4CCCC4)c3)cs2)c(C)c1 returned PREPL inhibitor 22 and ALR inh 98*.
Screening COCC[N+]1(C)CCCCC1 returned PREPL inhibitor 15, AI-2 QS mod 39, ALR inh -14, CHT block inactive and CHT allo act inactive.
`O=C(CCSCc1ccccc1F)N1CCN(c2ccccn2)CC1` gave PREPL inhibitor -18, AI-2 QS mod 3, ALR inh 0, CHT block inactive and CHT allo act inactive.
For CCOC(=O)CSC1=Nc2ccccc2C2=NC(CC(=O)NCc3ccccc3)C(=O)N12 (centres undefined) the results were PREPL inhibitor -10, AI-2 QS mod 35, ALR inh 98*, CHT block inactive and CHT allo act inactive.
